In PubChem BioAssay (NCI):
The panel holds about 83,000 compounds, 20% with a hit somewhere; the sample as a whole holds those more often.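 Percent growth is the endpoint: 0 to 100 indicates growth inhibition (40 means 60% inhibition), 0 means no net growth, and negative values indicate cell death.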 A number with no mark means an inactive call. The source made the active and inactive calls. The calls were made as follows: active = growth percent below 10; inactive = the rest.

Key:
Experiment in all cases: NCI-60 one-dose screen, 48 h (100 = growth as untreated, 0 = no growth, -100 = all killed)
Details in all cases: 10 µM unless noted
NCI/ADR-RES ovarian = system: NCI/ADR-RES ovarian
T-47D breast = system: T-47D breast
BT-549 breast = system: BT-549 breast
MDA-MB-435 melanoma = system: MDA-MB-435 melanoma
SW-620 colon = system: SW-620 colon
MCF7 breast = system: MCF7 breast
HCT-116 colon = system: HCT-116 colon
HCC-2998 colon = system: HCC-2998 colon
KM12 colon = system: KM12 colon

| Structure (SMILES) | growth (NCI/ADR-RES ovarian) | growth (T-47D breast) | growth (BT-549 breast) | growth (MDA-MB-435 melanoma) | growth (SW-620 colon) | growth (MCF7 breast) | growth (HCT-116 colon) | growth (HCC-2998 colon) | growth (KM12 colon) |
| --- | --- | --- | --- | --- | --- | --- | --- | --- | --- |
| C[C@]12CC[C@@H]3c4ccc(Oc5nc(N6CC6)nc(N6CC6)n5)cc4CC[C@H]3[C@@H]1CCC2=O | 41.2% | 33.7% | 53.9% | 48.5% | 25.1% | 20.6% | 26.7% | 37% | 50% |
| COC(=O)[C@@H](C)C[C@H](Cc1ccccc1)NC(=O)c1csc([C@@H](C[C@H](C(C)C)N(C)C(=O)[C@@H](NC(=O)[C@H]2CCCCN2C)C(C(F)(F)F)C(F)(F)F)OC(C)=O)n1 | 23.8% | 59.7% | -21.6% (active) | -46.1% (active) | 23.1% | 12.2% | -10.3% (active) | 19.9% | 7.94% (active) |
| C=C(C)[C@@]12OC3(/C=C/C=C/CCCCC)O[C@@H]1[C@@H]1[C@@H]4O[C@]4(CO)[C@@H](O)[C@]4(O)C(=O)C(C)=C[C@H]4[C@@]1(O3)[C@H](C)[C@H]2OC(=O)c1ccccc1 | 69.4% | 81.7% | 83% | 40.5% | 58.9% | 38.7% | 49.7% | -3.12% (active) | 9.5% (active) |
| CC(C)(NC(=O)O[C@@H]1CN2CCC1CC2)c1csc(-c2ccc(F)cc2)n1 | 96.8% | 88.3% | 101% | 99.1% | 99.2% | 90.3% | 95.5% | 102% | 101% |
| CCC(CC)CC1(C)CC2(C)CCOC2OO1 (stereo not given) | 104% | 97.8% | 112% | 109% | 104% | 104% | 108% | 93.4% | 111% |
| ClCCN(CCCl)c1ccc(OCc2ccccc2)cc1 | 56.7% | 68.4% | 42.7% | 75% | 60.9% | 31.7% | 55.9% | 89.1% | 90.5% |
| c1cnc2[nH]cc(-c3csc(-c4cn(CCCCN5CCCCC5)c5ccccc45)n3)c2c1 | 89.8% | 79.4% | 105% | 80.5% | 76.8% | 58.9% | 81.8% | 95.6% | 85.5% |
| COc1cc2c(cc1OCCCCCn1c(-c3ccco3)nc3ccccc31)N=C[C@@H]1CCCN1C2=O | 11.2% | 27.8% | 18% | -48.1% (active) | 15% | 13.4% | 14.5% | -22.3% (active) | 2.44% (active) |
| O=P(N1CC1)(N1CC1)N1CCc2ccccc21 | 101% | 111% | 99.4% | 111% | 101% | 86.5% | 94.2% | 99.5% | 113% |
| O=C(O)c1c(Cl)n(Cc2ccc(O)cc2)c2ccc(O)cc12 | 118% | 118% | 99.4% | 87% | 101% | 101% | 95% | 119% | 107% |
| CO[C@H]1CC[C@@]2(C)C(=CC[C@@H]3[C@@H]2CC[C@]2(C)C(=O)C(=O)C[C@@H]32)C1 | 104% | 97.1% | 106% | 112% | 100% | 102% | 97% | 109% | 111% |
| O=C(CC1(O)C(=O)N(Cc2ccccc2)c2ccc(F)cc21)c1ccc(C(=O)NCC2CCC3(CC2)OOC2(CCCCC2)OO3)cc1 (stereo not given) | -48.6% (active) | -53.9% (active) | -19.7% (active) | -80.7% (active) | -62.3% (active) | 7.64% (active) | 4.47% (active) | 44.9% | -68.1% (active) |
| Cc1sc2c(c1C)C(c1ccc(Cl)cc1)=N[C@@H](CC(=O)OC(C)(C)C)c1nnc(C)n1-2 | 34.2% | 51.9% | 58.5% | 30% | 52.4% | 19.1% | 31% | 19.1% | 40.7% |
| CN1C(=O)C(=Cc2cn(CCCCCCn3c4ccccc4c(=O)c4ccccc43)c3ccccc23)C(=O)N(C)C1=O | 90.7% | 75% | 91.2% | 107% | 103% | 81.1% | 85.5% | 99.4% | 98.7% |
| CCCCCCCC[n+]1ccc2ccccc2c1 | 95.6% | 27.1% | 32.3% | 46.2% | 75.9% | 41.1% | 46.5% | 47.4% | 46.1% |
| CC1(C)N=C(N)N=C(N)N1c1ccc(CCCCc2ccc(Cl)c(S(=O)(=O)F)c2)c(Cl)c1 | 55.6% | 42.3% | 24.7% | 24.6% | 24.4% | 19.1% | 19.6% | 23.7% | 15.2% |
| COC(=O)[C@@H](C)C[C@H](Cc1ccccc1)NC(=O)c1csc([C@@H](C[C@H](C(C)C)N(C)C(=O)[C@@H](NC(=O)[C@H]2CCCCN2C)C2CC2)OC(C)=O)n1 | 8.28% (active) | 73% | -30.6% (active) | -12.1% (active) | 48.4% | 16.3% | 7.53% (active) | 15.9% | 5.07% (active) |
| Cc1cc(C)cc(Nc2nc3c(s2)CC[C@@]2(C)C3=CC[C@@H]3[C@@H]2CC[C@]2(C)C(=O)CC[C@@H]32)c1 | 74.5% | 28.9% | 47.2% | 72.8% | 37.8% | 16.9% | 6.21% (active) | 94.2% | 55.5% |
| CN1CCCCC1C(C)(O)c1ccccc1 (stereo not given) | 96.1% | 92.2% | 87.4% | 99.2% | 110% | 85.7% | 93% | 115% | 106% |
| COC(=O)CC[C@H](Cc1ccccc1)NC(=O)c1csc([C@@H](C[C@H](C(C)C)N(C)C(=O)[C@@H](NC(=O)[C@H]2CCCCN2C)C(C)C)OC(C)=O)n1 | 30.4% | 77.8% | -22.4% (active) | 1.58% (active) | 35.8% | 17.1% | 20.8% | 42.4% | 24.8% |
| ClCCN(CCCl)Cc1ccc(Nc2ccnc3cc(Cl)ccc23)cc1 | 71.3% | 36.2% | 65.2% | 39.6% | 34.3% | 18% | 36.5% | 71% | 62.9% |
| CC(=O)ONc1ccc([N+](=O)[O-])c(C(F)(F)F)c1 | 101% | 77.1% | 92.9% | 105% | 102% | 93.6% | 100% | 108% | 101% |
| O=C1C(=Cc2cn(Cc3ccccc3)c3ccccc23)C(=O)N(Cc2ccccc2)C(=O)N1Cc1ccccc1 | 106% | 51.7% | 118% | 108% | 101% | 80.3% | 76.2% | 97.4% | 101% |
| CC(=O)O[C@H](C[C@H](C(C)C)N(C)C(=O)[C@@H](NC(=O)[C@H]1CCCCN1C)C(C)(C)C)c1nc(C(=O)N[C@@H](Cc2ccccc2)C[C@H](C)C(=O)O)cs1 | 12.3% | 45.6% | -23.6% (active) | -47% (active) | 24.5% | 16.4% | 0.775% (active) | 8.37% (active) | 6.93% (active) |
| COc1ccc([As]=[As]c2ccc(OC)c(NCS(=O)(=O)O)c2)cc1NCS(=O)(=O)O (stereo not given) | 73.7% | -41.9% (active) | -12.1% (active) | 48.8% | -1.05% (active) | -67.5% (active) | -60.2% (active) | 57.5% | 72.9% |
